Laboratory results as given in PubChem BioAssay AID1159580 (chemical genetic matrix, 2015).
Screen size: about 5,500 compounds; about 2,000 (36%) were called active. Roughly 18% stayed inconclusive and do not appear here. No stated cut-off is given here; in the data, active means normalized growth mostly below about 0.91 (no sharp cut-off); inconclusive means no clear call, values can overlap the other calls; inactive means mostly above about 0.92. This is one part of the list.

Test: chemical genetic growth profiling, strain panel (AID 1159580);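 further: tested at 20 µM; growth read once vehicle control cultures reached saturation at 30 °C; 1 = growth at the plate median or of vehicle wells; lower values mean less growth of the strain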
Details: growth OD
[1] = S. cerevisiae deletion strains, locus YAR019C, strain CDC15, active compounds read low
[2] = S. cerevisiae deletion strains, locus YBL105C, strain PKC1, active compounds read low
[3] = S. cerevisiae deletion strains, locus YBR135W, strain CKS1, active compounds read low
[4] = S. cerevisiae deletion strains, locus YBR136W, strain MEC1, active compounds read low
[5] = S. cerevisiae deletion strains, locus YBR160W, strain CDC28, active compounds read low
[6] = S. cerevisiae deletion strains, locus YDL017W, strain CDC7, active compounds read low
[7] = S. cerevisiae deletion strains, locus YDL028C, strain MPS1, active compounds read low
[8] = S. cerevisiae deletion strains, locus YDL101C, strain DUN1, active compounds read low
[9] = S. cerevisiae deletion strains, locus YDL108W, strain KIN28, active compounds read low
[10] = S. cerevisiae deletion strains, locus YDL132W, strain cdc53, active compounds read low
[11] = S. cerevisiae deletion strains, locus YDL214C, strain PRR2, active compounds read low
[12] = S. cerevisiae deletion strains, locus YDR052C, strain DBF4, active compounds read low
[13] = S. cerevisiae deletion strains, locus YDR054C, strain cdc34, active compounds read low
[14] = S. cerevisiae deletion strains, locus YDR226W, strain ADK1, active compounds read low
[15] = S. cerevisiae deletion strains, locus YDR477W, strain SNF1, active compounds read low
[16] = S. cerevisiae deletion strains, locus YER123W, strain YCK3, active compounds read low
[17] = S. cerevisiae deletion strains, locus YER133W, strain GLC7, active compounds read low
[18] = S. cerevisiae deletion strains, locus YFL009W, strain cdc4, active compounds read low
[19] = S. cerevisiae deletion strains, locus YFL029C, strain CAK1, active compounds read low
[20] = S. cerevisiae deletion strains, locus YFR003C, strain YPI1, active compounds read low
[21] = S. cerevisiae deletion strains, locus YFR019W, strain FAB1, active compounds read low
[22] = S. cerevisiae deletion strains, locus YFR028C, strain CDC14, active compounds read low
[23] = S. cerevisiae deletion strains, locus YGR040W, strain KSS1, active compounds read low
[24] = S. cerevisiae deletion strains, locus YGR052W, strain FMP48, active compounds read low
[25] = S. cerevisiae deletion strains, locus YGR092W, strain DBF2, active compounds read low
[26] = S. cerevisiae deletion strains, locus YHR030C, strain SLT2, active compounds read low
[27] = S. cerevisiae deletion strains, locus YHR079C, strain IRE1, active compounds read low
[28] = S. cerevisiae deletion strains, locus YHR082C, strain KSP1, active compounds read low
[29] = S. cerevisiae deletion strains, locus YHR205W, strain SCH9, active compounds read low
[30] = S. cerevisiae deletion strains, locus YIL147C, strain SLN1, active compounds read low
[31] = S. cerevisiae deletion strains, locus YJL095W, strain BCK1, active compounds read low
[32] = S. cerevisiae deletion strains, locus YJL128C, strain PBS2, active compounds read low
[33] = S. cerevisiae deletion strains, locus YJL157C, strain FAR1, active compounds read low
[34] = S. cerevisiae deletion strains, locus YJR016C, strain ILV3, active compounds read low
[35] = S. cerevisiae deletion strains, locus YJR066W, strain TOR1 (second series), active compounds read low
[36] = S. cerevisiae deletion strains, locus YJR066W, strain TOR1, active compounds read low
[37] = S. cerevisiae deletion strains, locus YKL048C, strain ELM1, active compounds read low
[38] = S. cerevisiae deletion strains, locus YKL067W, strain YNK1, active compounds read low
[39] = S. cerevisiae deletion strains, locus YKL101W, strain HSL1, active compounds read low
[40] = S. cerevisiae deletion strains, locus YKL193C, strain SDS22, active compounds read low
[41] = S. cerevisiae deletion strains, locus YKL203C, strain TOR2, active compounds read low
[42] = S. cerevisiae deletion strains, locus YLR113W, strain HOG1, active compounds read low
[43] = S. cerevisiae deletion strains, locus YLR133W, strain CKI1, active compounds read low
[44] = S. cerevisiae deletion strains, locus YLR403W, strain SFP1, active compounds read low
[45] = S. cerevisiae deletion strains, locus YML070W, strain DAK1, active compounds read low
[46] = S. cerevisiae deletion strains, locus YMR001C, strain CDC5, active compounds read low
[47] = S. cerevisiae deletion strains, locus YMR205C, strain PFK2 (second series), active compounds read low
[48] = S. cerevisiae deletion strains, locus YMR277W, strain FCP1, active compounds read low
[49] = S. cerevisiae deletion strains, locus YNL006W, strain LST8, active compounds read low
[50] = S. cerevisiae deletion strains, locus YNL020C, strain ARK1, active compounds read low
[51] = S. cerevisiae deletion strains, locus YNL161W, strain CBK1, active compounds read low
[52] = S. cerevisiae deletion strains, locus YNL183C, strain NPR1, active compounds read low
[53] = S. cerevisiae deletion strains, locus YNL207W, strain RIO2, active compounds read low
[54] = S. cerevisiae deletion strains, locus YNL222W, strain SSU72, active compounds read low
[55] = S. cerevisiae deletion strains, locus YNL307C, strain MCK1 (second series), active compounds read low
[56] = S. cerevisiae deletion strains, locus YOL078W, strain AVO1, active compounds read low
[57] = S. cerevisiae deletion strains, locus YOL136C, strain PFK27, active compounds read low
[58] = S. cerevisiae deletion strains, locus YOR061W, strain CKA2, active compounds read low
[59] = S. cerevisiae deletion strains, locus YOR119C, strain RIO1, active compounds read low
[60] = S. cerevisiae deletion strains, locus YOR231W, strain MKK1, active compounds read low
[61] = S. cerevisiae deletion strains, locus YOR329C, strain SCD5, active compounds read low
[62] = S. cerevisiae deletion strains, locus YPL031C, strain PHO85, active compounds read low
[63] = S. cerevisiae deletion strains, locus YPL153C, strain RAD53, active compounds read low
[64] = S. cerevisiae deletion strains, locus YPL204W, strain HRR25, active compounds read low
[65] = S. cerevisiae deletion strains, locus YPL209C, strain IPL1, active compounds read low
[66] = S. cerevisiae deletion strains, locus YPL256C, strain CLN2, active compounds read low
[67] = S. cerevisiae deletion strains, locus YPR025C, strain CCL1, active compounds read low
[68] = S. cerevisiae deletion strains, locus YPR106W, strain ISR1, active compounds read low
[69] = S. cerevisiae deletion strains, locus YPR111W, strain DBF20, active compounds read low
[70] = S. cerevisiae deletion strains, strain NNK1, active compounds read low
[71] = S. cerevisiae deletion strains, strain TSCII, active compounds read low

Measured: normalized growth

Cc1cc(C)cc(Sc2ccc3nnc(-c4ccccc4)n3n2)c1
inactive: [1] 0.983 | [2] 0.988 | [3] 0.984 | [4] 0.977 | [5] 0.988 | [6] 0.986 | [7] 1 | [8] 0.973 | [9] 0.993 | [10] 0.977 | [11] 0.998 | [12] 0.986 | [13] 0.975 | [14] 0.982 | [15] 0.99 | [16] 0.972 | [17] 0.978 | [18] 0.979 | [19] 0.984 | [20] 0.991 | [21] 0.962 | [22] 0.987 | [23] 0.991 | [24] 1.09 | [25] 0.977 | [26] 1.08 | [27] 1.07 | [28] 1.07 | [29] 0.988 | [30] 1 | [31] 1.06 | [32] 0.933 | [33] 0.982 | [34] 0.979 | [35] 0.942 | [36] 1.11 | [37] 0.979 | [38] 0.999 | [39] 0.986 | [40] 0.983 | [41] 1.06 | [42] 0.978 | [43] 0.998 | [44] 1 | [45] 0.983 | [46] 0.981 | [47] 0.997 | [48] 0.986 | [49] 0.998 | [50] 1 | [51] 0.986 | [52] 1.1 | [53] 0.989 | [54] 0.983 | [55] 0.995 | [56] 0.992 | [57] 0.995 | [58] 0.986 | [59] 0.993 | [60] 1.05 | [61] 0.985 | [62] 0.978 | [63] 0.944 | [64] 0.965 | [65] 0.985 | [66] 1.04 | [67] 0.984 | [68] 0.977 | [69] 0.982 | [70] 0.98 | [71] 0.982

O=C(CCc1nc(-c2ccc(Cl)cc2)no1)NNS(=O)(=O)c1cc(Cl)c(Cl)cc1Cl
inactive: S. cerevisiae deletion strains, locus YAL013W, strain DEP1, active compounds read low 1.01 | S. cerevisiae deletion strains, locus YBR229C, strain ROT2, active compounds read low 1.01 | S. cerevisiae deletion strains, locus YCL061C, strain MRC1, active compounds read low 1.01 | [8] 1.03 | S. cerevisiae deletion strains, locus YDL134C, strain PPH21, active compounds read low 1 | S. cerevisiae deletion strains, locus YDR150W, strain NUM1, active compounds read low 0.998 | S. cerevisiae deletion strains, locus YEL061C, strain CIN8, active compounds read low 0.961 | S. cerevisiae deletion strains, locus YGR078C, strain PAC10, active compounds read low 1.02 | [26] 0.98 | S. cerevisiae deletion strains, locus YHR087W, strain rtc3, active compounds read low 0.958 | S. cerevisiae deletion strains, locus YJR043C, strain POL32, active compounds read low 0.999 | S. cerevisiae deletion strains, locus YJR075W, strain HOC1, active compounds read low 0.994 | S. cerevisiae deletion strains, locus YLR039C, strain RIC1, active compounds read low 0.971 | S. cerevisiae deletion strains, locus YLR058C, strain SHM2 (second series), active compounds read low 1.01 | S. cerevisiae deletion strains, locus YLR085C, strain ARP6, active compounds read low 1 | S. cerevisiae deletion strains, locus YLR262C, strain YPT6, active compounds read low 1.03 | S. cerevisiae deletion strains, locus YML094W, strain GIM5, active compounds read low 0.968 | S. cerevisiae deletion strains, locus YMR219W, strain ESC1, active compounds read low 1 | S. cerevisiae deletion strains, locus YMR263W, strain SAP30, active compounds read low 1.01 | S. cerevisiae deletion strains, locus YNL153C, strain GIM3, active compounds read low 1 | S. cerevisiae deletion strains, locus YNL298W, strain CLA4 (second series), active compounds read low 0.993 | S. cerevisiae deletion strains, locus YNL322C, strain KRE1, active compounds read low 1.02 | S. cerevisiae deletion strains, locus YNR030W, strain Alg12, active compounds read low 1.03 | S. cerevisiae deletion strains, locus YOL006C, strain TOP1, active compounds read low 1.02 | S. cerevisiae deletion strains, locus YPL055C, strain LGE1, active compounds read low 0.973 | S. cerevisiae deletion strains, locus YPL241C, strain CIN2, active compounds read low 1.04 | S. cerevisiae deletion strains, locus YPR135W, strain CTF4, active compounds read low 1.03 | S. cerevisiae strains, strain wild type, active compounds read low 1

CC(=O)c1ccc(Cl)c(NS(=O)(=O)c2cc(Cl)c(Cl)cc2Cl)c1
inactive: [1] 0.906 | [2] 0.925 | [3] 0.91 | [4] 0.914 | [6] 0.925 | [8] 0.95 | [9] 0.905 | [10] 0.9 | [11] 0.868 | [12] 0.933 | [13] 0.909 | [15] 0.799 | [16] 0.794 | [17] 0.875 | [19] 0.898 | [20] 0.917 | [21] 0.881 | [22] 0.895 | [23] 0.805 | [24] 0.781 | [25] 0.631 | [27] 0.697 | [28] 0.735 | [29] 0.801 | [30] 0.904 | [31] 0.636 | [32] 0.835 | [33] 0.877 | [34] 0.921 | [35] 0.811 | [36] 0.719 | [37] 0.843 | [38] 0.864 | [39] 0.814 | [40] 0.906 | [41] 0.905 | [43] 0.865 | [44] 0.826 | [45] 0.811 | [46] 0.899 | [47] 0.905 | [48] 0.885 | [49] 0.925 | [50] 0.829 | [51] 0.921 | [52] 0.819 | [53] 0.906 | [55] 0.786 | [56] 0.9 | [57] 0.789 | [58] 0.744 | [59] 0.832 | [60] 0.704 | [61] 0.923 | [62] 0.788 | [63] 0.768 | [64] 0.763 | [65] 0.916 | [67] 0.912 | [68] 0.904 | [70] 0.894 | [71] 0.898
active: [5] 0.886 | [7] 0.89 | [14] 0.897 | [18] 0.881 | [26] 0.317 | [42] 0.648 | [54] 0.884 | [66] 0.664 | [69] 0.858
